# Data reported in PubChem BioAssay (NCATS).
# Records with an inconclusive call do not appear. A call without a number means that no potency is given here. Values without a mark were called inactive. Calls of active or inactive are those of the source. Calls come from the whole dose curve; as a rule, active = well fitted curve in the direction sought with a large enough effect; inconclusive = small, poorly fitted or top-dose-only effect, or another doubt; inactive = no such curve, though single readings can be large; an effect the other way counts as inactive or inconclusive.
# How the values were obtained:
# [1] = molecular target: Rap guanine nucleotide exchange factor 3 (Homo sapiens) (UniProt O95398); test: Confirmatory qHTS for antagonist of cAMP-regulated guanine nucleotide exchange factor 3 (EPAC1) (AID 1645880); note: nearly all actives have a fitted effect of over 55% in size; note: potency is the fitted concentration of half-maximal effect
# In short: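 Nucleotide exchange uses 100 nM EPAC1, 250 nM RAP1B-BODIPY-GDP and 50 uM GDP, with compounds in a concentration-titration series. After 5 min at room temperature, fluorescence (480 nm ex/540 nm em) is read every 5 min for 30 min. Data are normalized to control ATA and DMSO.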
# [2] = molecular target: Rap guanine nucleotide exchange factor 3 (Homo sapiens) (UniProt O95398); test: Confirmatory qHTS for agonist of cAMP-regulated guanine nucleotide exchange factor 3 (EPAC1) (AID 1645881); note: nearly all actives have a fitted effect of over 75% in size; note: potency is the fitted concentration of half-maximal effect;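 for activation: EPAC1 catalysed release of BODIPY-GDP from Rap1B seen as fluorescence loss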
# [3] = molecular target: Rap guanine nucleotide exchange factor 4 (Homo sapiens) (UniProt Q8WZA2); test: Confirmatory qHTS for agonist of cAMP-regulated guanine nucleotide exchange factor 4 (EPAC2) (AID 1645884);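 note: nucleotide exchange releases bodipy-GDP from Rap1 and this lowers its fluorescence; nearly all actives have a fitted effect of over 65% in size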; note: potency is the fitted concentration of half-maximal effect
# [4] = molecular target: Rap guanine nucleotide exchange factor 4 (Homo sapiens) (UniProt Q8WZA2); test: Confirmatory qHTS for antagonist of cAMP-regulated guanine nucleotide exchange factor 4 (EPAC2) (AID 1645885); note: nearly all actives have a fitted effect of over 25% in size; note: potency is the fitted concentration of half-maximal effect
# [5] = molecular target: Rap guanine nucleotide exchange factor 3 (Homo sapiens) (UniProt O95398); test: Counterscreen qHTS for antagonist of cAMP-regulated guanine nucleotide exchange factor 3 (EPAC1) (AID 1645888);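 note: fluorescence loss as bound BODIPY-GDP is released from Rap1B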
# In short: (§1)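 Measured: fluorescence of BODIPY-GDP bound to Rap1B, which falls as exchange proceeds. Conditions include 50 uM competing GDP, 5 and 30 min reads, and a later cAMP challenge for antagonist detection.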
# [6] = molecular target: Rap guanine nucleotide exchange factor 3 (Homo sapiens) (UniProt O95398); test: Counterscreen qHTS for agonist of cAMP-regulated guanine nucleotide exchange factor 3 (EPAC1) (AID 1645889); note: nearly all actives have a fitted effect of over 40% in size; note: potency is the fitted concentration of half-maximal effect
# In short: as §1
# Chain of Rap guanine nucleotide exchange factor 4 (Homo sapiens) (Q8WZA2 whole entry, looked up): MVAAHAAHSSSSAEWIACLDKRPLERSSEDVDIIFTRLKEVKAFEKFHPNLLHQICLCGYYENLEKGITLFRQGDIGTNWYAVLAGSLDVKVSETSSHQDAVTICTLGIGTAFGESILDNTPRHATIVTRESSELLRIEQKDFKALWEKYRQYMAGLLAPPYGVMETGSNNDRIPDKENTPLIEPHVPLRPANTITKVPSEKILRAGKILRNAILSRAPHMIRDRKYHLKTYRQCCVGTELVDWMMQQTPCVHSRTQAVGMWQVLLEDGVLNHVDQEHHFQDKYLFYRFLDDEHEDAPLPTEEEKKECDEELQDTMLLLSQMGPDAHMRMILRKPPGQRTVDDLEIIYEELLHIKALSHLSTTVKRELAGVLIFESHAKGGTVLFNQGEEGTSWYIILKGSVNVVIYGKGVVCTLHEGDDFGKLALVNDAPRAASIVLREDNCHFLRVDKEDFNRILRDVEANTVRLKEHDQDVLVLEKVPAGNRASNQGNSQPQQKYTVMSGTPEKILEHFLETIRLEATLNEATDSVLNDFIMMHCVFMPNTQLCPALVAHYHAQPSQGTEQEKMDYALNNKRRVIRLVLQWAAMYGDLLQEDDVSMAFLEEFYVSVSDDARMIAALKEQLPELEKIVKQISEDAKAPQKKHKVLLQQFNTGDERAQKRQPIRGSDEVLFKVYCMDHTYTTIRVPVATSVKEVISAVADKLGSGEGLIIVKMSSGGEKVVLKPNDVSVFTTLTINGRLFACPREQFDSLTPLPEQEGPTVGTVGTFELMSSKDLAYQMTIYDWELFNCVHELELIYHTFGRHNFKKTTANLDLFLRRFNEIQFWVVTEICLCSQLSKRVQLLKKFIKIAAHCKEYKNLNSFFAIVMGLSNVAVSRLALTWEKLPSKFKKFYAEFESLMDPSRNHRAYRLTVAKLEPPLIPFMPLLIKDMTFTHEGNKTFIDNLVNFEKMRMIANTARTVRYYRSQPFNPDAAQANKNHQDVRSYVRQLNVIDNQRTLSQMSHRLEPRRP
# Chain of Rap guanine nucleotide exchange factor 3 (Homo sapiens) (O95398 whole entry, looked up): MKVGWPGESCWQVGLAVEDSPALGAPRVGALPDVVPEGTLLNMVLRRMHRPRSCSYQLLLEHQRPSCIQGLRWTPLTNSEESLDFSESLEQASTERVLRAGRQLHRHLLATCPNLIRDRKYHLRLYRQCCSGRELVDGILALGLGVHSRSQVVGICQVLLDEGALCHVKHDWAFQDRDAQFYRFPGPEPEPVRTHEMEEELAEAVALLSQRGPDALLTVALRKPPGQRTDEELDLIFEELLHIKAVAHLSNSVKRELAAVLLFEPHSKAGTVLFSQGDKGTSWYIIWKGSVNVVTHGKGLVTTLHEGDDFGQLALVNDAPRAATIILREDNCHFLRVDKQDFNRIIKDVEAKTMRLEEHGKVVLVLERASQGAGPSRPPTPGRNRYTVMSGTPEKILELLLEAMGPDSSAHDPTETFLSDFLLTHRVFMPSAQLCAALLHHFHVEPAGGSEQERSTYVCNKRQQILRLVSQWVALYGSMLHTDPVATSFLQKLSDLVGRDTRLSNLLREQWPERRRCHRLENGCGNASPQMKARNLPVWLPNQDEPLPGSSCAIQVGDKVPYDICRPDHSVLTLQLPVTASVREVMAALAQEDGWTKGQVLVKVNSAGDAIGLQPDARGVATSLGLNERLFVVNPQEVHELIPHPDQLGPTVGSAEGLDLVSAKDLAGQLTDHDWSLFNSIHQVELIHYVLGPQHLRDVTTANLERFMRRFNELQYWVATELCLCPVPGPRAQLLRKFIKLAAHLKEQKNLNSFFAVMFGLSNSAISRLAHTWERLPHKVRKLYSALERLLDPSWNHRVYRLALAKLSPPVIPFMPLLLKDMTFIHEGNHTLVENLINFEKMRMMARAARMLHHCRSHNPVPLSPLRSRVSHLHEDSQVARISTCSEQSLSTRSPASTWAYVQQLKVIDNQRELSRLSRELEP
SMILES,Potency [1],Potency [2],Potency [3],Potency [4],Potency [5],Potency [6],activation [3],"activity change, negative = inhibition [5]",activation [6]
CC1C/C(=C/c2cccn2C)C(=O)/C(=C/c2cccn2C)C1 (stereo unspecified),16.9 µM (active),inactive,inactive,inactive,inactive,79.4 µM (active),–,–,–
O=C1CC(Cc2ccccc2)C(=O)N1CCc1ccc2c(c1)OCO2 (stereo unspecified),inactive,inactive,–,inactive,–,–,"2.14% [at 17.1 µM, percent relative to cAMP agonist control]",-4.71% [at 30.8 µM],1.4% [at 30.8 µM]
O=C(OCc1c(-c2ccccc2)ncc2ccccc12)c1ccco1,inactive,inactive,inactive,inactive,inactive,inactive,–,–,–
CCOC(=O)c1sc(N=NC2=C(O)CCCC2=O)c(C(=O)OCC)c1C,8.91 µM (active),inactive,–,inactive,–,–,"-2.58% [at 17.1 µM, percent relative to cAMP agonist control]",-17% [at 30.8 µM],6.27% [at 30.8 µM]
Cc1[nH]c2ccccc2c1C(C[N+](=O)[O-])c1cccs1 (stereo unspecified),inactive,inactive,–,inactive,–,–,"5.2% [at 17.1 µM, percent relative to cAMP agonist control]",-10.6% [at 30.8 µM],46.2% [at 30.8 µM]
CC1(Cc2ccc(Cl)cc2)C(=O)Nc2ccc(-c3cccnc3)cc21 (stereo unspecified),inactive,inactive,inactive,inactive,inactive,inactive,–,–,–
C#CCOc1ccc(/C=C2/C(=O)N(c3cccc(C(=O)O)c3)N=C2C)cc1OC,inactive,inactive,–,inactive,–,–,"5.95% [at 17.1 µM, percent relative to cAMP agonist control]",6.78% [at 30.8 µM],10.5% [at 30.8 µM]
CCN(CC)c1nc(C)nc2c1sc(=S)n2C,inactive,inactive,inactive,inactive,inactive,inactive,–,–,–
N#Cc1c(/N=C/c2ccco2)sc2c1CCC2,inactive,inactive,–,inactive,–,–,"2.45% [at 17.1 µM, percent relative to cAMP agonist control]",0.743% [at 30.8 µM],7.28% [at 30.8 µM]
Nc1nnc(-c2cccc(F)c2)s1,inactive,inactive,inactive,inactive,inactive,inactive,–,–,–
CC1CCCN(CC(=O)Nc2cc(Cl)ccc2Oc2ccccc2)C1 (stereo unspecified),inactive,inactive,inactive,inactive,inactive,inactive,–,–,–
CC1S/C(=N/N=C2CCC(C(C)(C)C)CC2)NC1=O (stereo unspecified),inactive,inactive,–,inactive,–,–,"-7.78% [at 17.1 µM, percent relative to cAMP agonist control]",2.96% [at 30.8 µM],18.6% [at 30.8 µM]
COc1ccc(C2CC(=O)n3c(nc4ccccc43)S2)cc1OC (stereo unspecified),inactive,inactive,–,inactive,–,–,"2.96% [at 17.1 µM, percent relative to cAMP agonist control]",10.2% [at 30.8 µM],6.35% [at 30.8 µM]
O=C1c2ccccc2C(=O)N1c1nc(-c2cccs2)cs1,4.78 µM (active),inactive,inactive,60.1 µM (active),inactive,inactive,–,–,–
Cc1[nH]c(C)c2c(=O)n(Cc3ccc(Cl)cc3)ncc12,inactive,inactive,inactive,15.1 µM (active),inactive,inactive,–,–,–
Cc1cc(C)c(C(=O)c2cccs2)c(C)c1,inactive,inactive,inactive,inactive,inactive,inactive,–,–,–
CC(C)(C)c1cc(-c2csc(Nc3ccccc3)[n+]2Cc2ccc(C(=O)O)cc2)cc(C(C)(C)C)c1O,67.5 µM (active),inactive,inactive,84.9 µM (active),inactive,inactive,–,–,–
Cn1cc([C@]2(O)C(=O)Nc3ccc(F)cc32)c2ccccc21,inactive,inactive,–,inactive,–,–,"-4.66% [at 17.1 µM, percent relative to cAMP agonist control]",-17.1% [at 30.8 µM],12.7% [at 30.8 µM]
Cc1ccc(N(Cc2cccs2)C(=O)c2ccccc2[N+](=O)[O-])cc1,inactive,inactive,inactive,inactive,inactive,inactive,–,–,–
COc1ccc(CCNC(=O)CSc2nc(N)c(C#N)c(-c3cccs3)c2C#N)cc1OC,inactive,inactive,–,inactive,–,–,"3.67% [at 17.1 µM, percent relative to cAMP agonist control]",-17% [at 30.8 µM],20.5% [at 30.8 µM]
O=C(Nc1cc(C(=O)Nc2ccccc2C(=O)O)cc(C(=O)Nc2ccccc2C(=O)O)c1)c1ccccc1,2.24 µM (active),inactive,–,inactive,–,–,"5.98% [at 17.1 µM, percent relative to cAMP agonist control]",11.5% [at 30.8 µM],19.7% [at 30.8 µM]

SMILES,Potency [1],Potency [2],Potency [3],Potency [4],Potency [5],Potency [6],activation [3],"activity change, negative = inhibition [5]",activation [6]
CN(C)C(=S)Oc1ccccc1-c1ccccc1OC(=S)N(C)C,inactive,inactive,inactive,inactive,inactive,inactive,–,–,–
COc1cc(C2c3c(oc4ccccc4c3=O)C(=O)N2c2nc(C)c(C)s2)ccc1O (stereo unspecified),inactive,inactive,inactive,inactive,inactive,inactive,–,–,–
COc1cccc(-c2ccc(C#N)c(OC(=O)c3ccc(Cl)cc3)n2)c1,inactive,inactive,–,inactive,–,–,"0.578% [at 17.1 µM, percent relative to cAMP agonist control]",-4.63% [at 30.8 µM],3.51% [at 30.8 µM]
Cc1c(C(=O)N2CCCCC2)oc2ccc(Br)cc12,inactive,inactive,inactive,inactive,inactive,inactive,–,–,–
CN(C)S(=O)(=O)N1CCN(S(=O)(=O)N(C)C)CC1,inactive,inactive,–,inactive,–,–,"5.89% [at 17.1 µM, percent relative to cAMP agonist control]",-14.8% [at 30.8 µM],1.25% [at 30.8 µM]
COc1cc(/C=C2\SC(=O)N(CC(=O)Nc3cccc(C)c3)C2=O)cc([N+](=O)[O-])c1O,19 µM (active),inactive,inactive,47.8 µM (active),inactive,inactive,–,–,–
CC(C)CCOc1ccc(C2(C)NC(=O)N(CN3CCOCC3)C2=O)cc1 (stereo unspecified),inactive,inactive,inactive,inactive,inactive,inactive,–,–,–
Nc1nc(CSc2nnnn2-c2ccc(Cl)cc2)nc(N2CCOCC2)n1,inactive,inactive,–,inactive,–,–,"5.65% [at 17.1 µM, percent relative to cAMP agonist control]",9.77% [at 30.8 µM],8.16% [at 30.8 µM]
Nc1c(C(=O)c2ccccc2)sc2nsc(SCCN3CCCC3)c12,inactive,100 µM (active),100 µM (active),84.9 µM (active),inactive,39.8 µM (active),–,–,–
Cc1cccc(NC(=S)NC(=O)c2oc3ccccc3c2C)n1,inactive,inactive,inactive,inactive,inactive,inactive,–,–,–
C(=N\N1CCN(C(c2ccccc2)c2ccccc2)CC1)/c1ccc2c(c1)OCO2,inactive,inactive,inactive,84.9 µM (active),inactive,inactive,–,–,–
CCCCN1C(=O)C(C(=O)OCc2ccccc2)CC2=C1CCCC2=O (stereo unspecified),inactive,inactive,inactive,inactive,inactive,inactive,–,–,–
O=C(NCC1CCCO1)c1ccc(C(=O)NCC2CCCO2)cc1 (stereo unspecified),inactive,inactive,–,inactive,–,–,"5.86% [at 17.1 µM, percent relative to cAMP agonist control]",-1.36% [at 30.8 µM],-3.36% [at 30.8 µM]
CCOC(=O)c1oc2ccccc2c1CN1CCN(C(=O)c2ccccc2)CC1,inactive,inactive,inactive,inactive,inactive,inactive,–,–,–
COc1ccc(OC)c(/C=c2\sc3nc(-c4cccs4)nn3c2=O)c1,inactive,89.1 µM (active),100 µM (active),inactive,inactive,inactive,–,–,–
CC(Sc1ccc(Cl)cc1)C(=O)NNC(=O)c1csc(N2CCOCC2)n1 (stereo unspecified),inactive,inactive,–,inactive,–,–,"4.3% [at 17.1 µM, percent relative to cAMP agonist control]",-11.6% [at 30.8 µM],30.8% [at 30.8 µM]
CCCCC1=CC2=CC(=O)C(C)(OC(=O)C3CCCC3)C(=O)C2=CO1 (stereo unspecified),39.8 µM (active),inactive,–,inactive,–,–,"1.4% [at 17.1 µM, percent relative to cAMP agonist control]",-20.6% [at 30.8 µM],18% [at 30.8 µM]
CC(OC(=O)CN1C(=O)COc2ccccc21)C(=O)NCc1ccc(F)cc1 (stereo unspecified),inactive,inactive,inactive,inactive,inactive,inactive,–,–,–
Cc1ccc(N2NC(=O)/C(=C\c3cc4c(cc3[N+](=O)[O-])OCO4)C2=O)cc1C,75.7 µM (active),inactive,inactive,inactive,inactive,inactive,–,–,–
O=C(N[C@@H](Cc1c[nH]c2ccccc12)C(=O)O)OCC1c2ccccc2-c2ccccc21,inactive,inactive,inactive,inactive,inactive,inactive,–,–,–
